Data published in PubChem BioAssay (EPA / NIEHS).
The source made the active and inactive calls. Rule for the calls: active = hit-call score of the fitted dose curve at least 0.9, where 1 is the maximum; inactive = score below 0.9.

Read-out: Macrophage colony-stimulating factor (MCSF), CSF1 (gene 1435)
Test: BSK_LPS_MCSF: BioMAP Diversity Plus: LPS Assay for Macrophage colony-stimulating factor (MCSF) Biomarker Activity (AID 2283083)
Details: primary human HUVEC with PBMC; actives raise or lower the signal
Experimental: BSK_LPS is a cell-based, multiplexed-readout assay that uses umbilical vein endothelium and peripheral blood mononuclear cells, a human vascular primary cell co-culture, with measurements taken at 24 hours after chemical dosing in a 96-well plate.BSK_LPS_MCSF is an assay component measured in the BSK_LPS assay. It measures M-CSF antibody related to regulation of gene expression using ELISA technology.Data from the assay component BSK_LPS_MCSF was analyzed into 1 assay endpoint. This assay endpoint, BSK_LPS_MCSF, was analyzed with bidirectional fitting relative to DMSO as the negative control and baseline of activity. Using a type of binding reporter, gain or loss-of-signal activity can be used to understand changes in the signaling as they relate to the gene CSF1. Furthermore, this assay endpoint can be referred to as a primary readout, because this assay has produced multiple assay endpoints where this one serves a signaling function. To generalize the intended target to other relatable targets, this assay endpoint is annotated to the cytokine intended target family, where the subfamily is colony stimulating factor.
The levels of cell surface (or secreted, indicated by the prefix "s") biomarker endpoints were measured by ELISA. Overt cytotoxicity to cells in confluent adherent cultures (all systems other than the BT system) was assessed by measuring total protein levels using sulforhodamine B (SRB) staining in parallel cultures at the time of biomarker measurements, indicated as SRB endpoints. For proliferation assays for adherent cell types, individual cell types are cultured at sub-confluence and relative cell numbers quantified by SRB staining at time points optimized for each system (48 h: 3C and CASM3C systems; 72 h: BT and HDF3CGF systems; 96 h: SAg system). SRB was performed by staining cells with 0.1% SRB after fixation with 10% TCA and reading wells at 560 nm.Viability and proliferation of PBMC (T cells) was quantified by Alamar Blue reduction for the SAg and BT systems. For PBMC viability (referred to as PBMC Cytotoxicity within the assay endpoint names), cells were plated (75,000/well in a 96-well plate) and then chemical samples added for 1 h before addition of activators, SEB and TSST-1 (20 ng/mL final concentration each). Cells were incubated for 90 h. Then, Alamar Blue (20 uL/well) (Invitrogen, Cat DAL1100) was added for 6 h, and the plates were read with a fluorescence microplate reader at 546/580 nm (excitation/emission). For PBMC proliferation, cells were plated and activated as above but incubated for only 16 h prior to addition of Alamar Blue. Plates were read after 6 h.

SMILES | outcome | AC50
CCC(=O)OCc1ccccc1 | inactive | 
O=C(O)c1cn(-c2ccc(F)cc2)c2cc(N3CCNCC3)c(F)cc2c1=O | inactive | 
CCCCCCCCCCCCCCCCCC(=O)OCC(CC)CCCC (stereo not given) | inactive | 
CCCCCCCCCC=O | inactive | 
CC(=O)OCCC(C)CC(C)(C)C (stereo not given) | inactive | 
C#C[C@]1(O)CC[C@H]2[C@@H]3CCC4=Cc5oncc5C[C@]4(C)[C@H]3CC[C@@]21C | inactive | 
CC(=O)[C@H]1CC[C@H]2[C@@H]3CC=C4C[C@@H](O)CC[C@]4(C)[C@H]3CC[C@]12C | inactive | 
O=P(c1ccccc1)(c1ccccc1)c1ccccc1 | inactive | 
Cc1ccc(Nc2ccc(O)c3c2C(=O)c2ccccc2C3=O)cc1 | inactive | 
Nc1cc([N+](=O)[O-])ccc1Cl | inactive | 
CC1CCC(C(C)CS)CC1S (stereo not given) |  | 36.4 µM (active)
OC[C@H]1O[C@H](O[C@]2(CCl)O[C@H](CCl)[C@@H](O)[C@@H]2O)[C@H](O)[C@@H](O)[C@H]1Cl | inactive | 
CC(C)c1ccc(C(C)C)cc1 | inactive | 
CCCCC(CC)COCCC#N (stereo not given) | inactive | 
C[C@H]1C[C@@H]2[C@H]([C@@H](O)C[C@@]3(C)[C@H]2CC[C@]3(O)C(=O)CO)[C@@]2(C)C=CC(=O)C=C12 | inactive | 
CC(=O)O[C@]1(C(C)=O)CC[C@H]2[C@@H]3C[C@H](C)C4=CC(=O)CC[C@]4(C)[C@H]3CC[C@@]21C | inactive | 
O=C1CCCCCCCCCCCCCCO1 | inactive | 
Nc1cc([N+](=O)[O-])ccc1O | inactive | 
Cc1ccc2n[nH]nc2c1 | inactive | 
CC(C)Oc1ccccc1O | inactive | 

SMILES | outcome | AC50
COc1cc(C=O)ccc1OC(=O)C(C)C | inactive | 
CC(=O)Nc1ccccc1O | inactive | 
CC1COc2ccccc2N1C(=O)C(Cl)Cl (stereo not given) |  | 8.01 µM (active)
N#Cc1ccc(CC(=NNC(=O)Nc2ccc(OC(F)(F)F)cc2)c2cccc(C(F)(F)F)c2)cc1 | inactive | 
c1ccc2sc(SN(C3CCCCC3)C3CCCCC3)nc2c1 |  | 5.57 µM (active)
CCCCCCCCC=O | inactive | 
CC[Si](OC(C)=O)(OC(C)=O)OC(C)=O | inactive | 
NCCNCCN | inactive | 
CNC[C@H](O)c1cccc(O)c1 | inactive | 
Cc1cc(C2(c3cc(C)c(O)cc3C)OS(=O)(=O)c3ccccc32)c(C)cc1O | inactive | 
c1ccc2c(c1)c1cccc3ccc4cccc2c4c31 | inactive | 
COC(=O)c1ccc(C)cc1 | inactive | 
CCc1c(C)cc(N)c(CC)c1N | inactive | 
O=[N+]([O-])c1cc(C(F)(F)F)ccc1Cl | inactive | 
O=C(O)c1ccc([N+](=O)[O-])cc1 | inactive | 
O=C(O)C[C@H](O)C[C@H](O)/C=C/c1c(C2CC2)nc2ccccc2c1-c1ccc(F)cc1 | inactive | 
CC(C)(COC(=O)c1ccccc1)COC(=O)c1ccccc1 |  | 30.9 µM (active)
OC1OC[C@@H](O)[C@H](O)[C@H]1O (stereo not given in full) | inactive | 
CN(CCOc1ccc(CC2SC(=O)NC2=O)cc1)c1ccccn1 (stereo not given) | inactive | 
Cc1ccc(O)c(C(C)(C)C)c1 |  | 36.9 µM (active)
